# Source: article PMC12136788
# Over roughly 24,000 sequences, “enrichment r” has its median near 0.99; the highest 2% begin near 3.7. The full list was thinned out, with the highest values kept by preference.
# B1: 90994690_90994914_4067_CDS_ENSMUSG00000040687_ENSMUST00000111370|mouse|control|control (ssRNA)
# RNA: GGGAGUUCUACAGUCCGACGAUCGAGGUACCUGUCGAUCAUUUCCUGAGGACCCUGGUCCAUACCCAUUCCUUCUCUUUCCAACAUUACAGCAUCUAAGAAUGCAUCUUCCCAGAACUGCAUUUGGUCCCAUAAGGUAGAACGCAACAGAGGAUUGAGCAUCA
# B2: chr7:130129250:130129251:+_ENSMUSG00000030779_ENSMUST00000052135|mus_mus|FALSE|FALSE (ssRNA)
# RNA: GGGAGUUCUACAGUCCGACGAUCCUCCUCUGGUAAGAAGGGUGGUUUCUCUUUCUUCCCGAUUGCAUAGGCCUCUGCAUCUAUAGUUGGUAUUGCAUAUUUUCCAGUGUUUGUAAGCAUUGCACCUUUCAUGUUAGGAUCUUUCAACAGAGGAUUGAGCAUCA
# B3: chr14:89338683:89338684:+_ENSG00000165533_ENST00000346301|hu_hu|hu_hu_hu_mus_False|38_98 (ssRNA)
# RNA: GGGAGUUCUACAGUCCGACGAUCGUGGUUGUUGUGGACCAGAGCCAGCCUGAAGCAUUGGUGGGCCAAGUUUGUAUCUCCGAUUCCCACAGCUAUGUGUCCCAAGUUGUACCAGACAUCAGCUGCCUCUUCUUCAUUUUCAGCCAACAGAGGAUUGAGCAUCA
# B4: chr3:179287964:179287965:+_ENSG00000136518_ENST00000429709|hu_hu|hu_hu_hu_mus_True|68_68 (ssRNA)
# RNA: GGGAGUUCUACAGUCCGACGAUCCUUGAGUGGUGAGAUGGCCUCCAUGUUCUCCCUGGGCACGCGGAGAGCAUUAGUGUCUAUGUAGUAGGUGGGCCCGCCCUGCUUGCCUUUGUCACCAUCAAUCUCCAUCAUUGUACUUCCCAACAGAGGAUUGAGCAUCA
# B5: chr7:117217587:117217588:+_ENSMUSG00000061079_ENSMUST00000084727|mus_hu|FALSE|FALSE (ssRNA)
# RNA: GGGAGUUCUACAGUCCGACGAUCGAUAUAAGCUGUGGUACCAUCUUCCAGCUGAACCGCCUGUAAUGCACUCUGGUCAUAACUAUUACUUUUAGGUAUGGGUACAUGUUGAACAUAGGCCGCAGAACCAUCUUCCAACUGAAUCAACAGAGGAUUGAGCAUCA
# B6: chr5:95152273:95152274:-_ENSG00000173221_ENST00000237858|hu_mus|motif|central (ssRNA)
# RNA: GGGAGUUCUACAGUCCGACGAUCCAGCCGAGUCAUCAGCUCCCCAGUCUGUUGCAUGGAGAUUAGAUCACUGCAUCCGCCGGUGCAGUCUUUACCUAUGAAGACCCGAGGAACUGUUCUCGCUCCGGUGAGCUGUUGUAAAUACAACAGAGGAUUGAGCAUCA
# Target: T1, UNK ZnF1-3 (human, UniProt Q9C0B0 31-174)
# T1 sequence: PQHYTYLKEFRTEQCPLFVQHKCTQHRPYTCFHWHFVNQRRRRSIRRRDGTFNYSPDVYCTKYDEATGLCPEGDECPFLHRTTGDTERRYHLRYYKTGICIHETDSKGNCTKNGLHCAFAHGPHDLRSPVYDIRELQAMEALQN
# Experiment: nsRBNS (natural sequence RNA bind-n-seq); RBNS binding buffer (assumed for nsRBNS): 25 mM Tris pH 7.5, 150 mM KCl, 3 mM MgCl2, 0.01% Triton X-100, 500 ug/ml BSA, 20 U/ml SUPERase-In, 4 C; UNK is unkempt and MSI1 is Musashi-1; names of the RNAs are library labels; protein concentration not given here; high values mean tight binding
row,Binder,binding signal [enrichment R]
1,B1,0.917
2,B2,0.384
3,B3,0.877
4,B4,0.757
5,B5,0.834
6,B6,1.01
